# According to PubChem BioAssay (NCI):
# About 83,000 compounds went through this panel and 20% of them were active in at least one assay; those are over-represented in the sample as a whole.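 Compound tested at a single concentration for 48 hours in 96-well plates; a percent growth value below 10 was scored as active.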 Values without a mark were called inactive. Activity calls are given as the source filed them.
# Legend:
# Experiment in all cases: NCI-60 one-dose screen, 48 h (100 = growth as untreated, 0 = no growth, -100 = all killed)
# Details in all cases: 10 µM
# DU-145 prostate = tested on: DU-145 prostate
# K-562 leukemia = tested on: K-562 leukemia
# MDA-MB-231 breast = tested on: MDA-MB-231 breast
# RXF 393 renal = tested on: RXF 393 renal
# SF-268 CNS = tested on: SF-268 CNS
# SF-295 CNS = tested on: SF-295 CNS
# SF-539 CNS = tested on: SF-539 CNS
# UACC-257 melanoma = tested on: UACC-257 melanoma
# M14 melanoma = tested on: M14 melanoma
# HCT-15 colon = tested on: HCT-15 colon
# HT29 colon = tested on: HT29 colon
# SNB-75 CNS = tested on: SNB-75 CNS
# SNB-19 CNS = tested on: SNB-19 CNS
# U251 CNS = tested on: U251 CNS
# PC-3 prostate = tested on: PC-3 prostate
# SK-MEL-5 melanoma = tested on: SK-MEL-5 melanoma
# UACC-62 melanoma = tested on: UACC-62 melanoma
# LOX IMVI melanoma = tested on: LOX IMVI melanoma
# SK-MEL-28 melanoma = tested on: SK-MEL-28 melanoma
# MALME-3M melanoma = tested on: MALME-3M melanoma
SMILES,growth (DU-145 prostate),growth (K-562 leukemia),growth (MDA-MB-231 breast),growth (RXF 393 renal),growth (SF-268 CNS),growth (SF-295 CNS),growth (SF-539 CNS),growth (UACC-257 melanoma),growth (M14 melanoma),growth (HCT-15 colon),growth (HT29 colon),growth (SNB-75 CNS),growth (SNB-19 CNS),growth (U251 CNS),growth (PC-3 prostate),growth (SK-MEL-5 melanoma),growth (UACC-62 melanoma),growth (LOX IMVI melanoma),growth (SK-MEL-28 melanoma),growth (MALME-3M melanoma)
C/C(=N\NC(N)=S)C(C)(C)O,93.2%,37.1%,77.8%,96.2%,95.9%,79.5%,102%,32.6%,92%,101%,61%,91.2%,106%,88.1%,90.1%,101%,103%,95.1%,98.5%,
Cc1ccc(S(=O)(=O)Oc2ccccc2-c2ccccc2)cc1,34%,15.3%,55.9%,28.9%,42.5%,8.37% (active),8.87% (active),54.4%,6.11% (active),23.2%,5.05% (active),-12.1% (active),42.8%,24.8%,42.4%,5.97% (active),37.1%,36%,30.8%,
C[C@]12CC[C@H]3[C@@H](CCC4=CC(=O)CC[C@@]43C)[C@@H]1CC[C@@H]2c1csc(N)n1,78.2%,26%,66.8%,76.8%,89.6%,50.3%,81%,49.6%,61%,46.5%,56.6%,92.5%,71.5%,56.9%,19.3%,9.04% (active),41.8%,59.3%,82.8%,
Cc1cc(C(C)(C)CC(C)(C)C)ccc1OCCOCC[N+](C)(C)Cc1ccccc1,22.4%,-53.8% (active),-67.7% (active),,-69.7% (active),-14.3% (active),-82.6% (active),22.9%,-83.2% (active),94.6%,-81.2% (active),,-80.8% (active),-86.2% (active),-19.4% (active),-95.8% (active),-91.9% (active),-92.9% (active),-92% (active),-35.5% (active)
COc1cc(/C=C/C(=O)c2cc(-c3ccc(C(F)(F)F)cc3)ccc2O)cc(OC)c1OC,81%,41%,61.3%,61%,76.2%,78.1%,92.3%,82.5%,81.8%,60%,60.5%,78.6%,75.4%,69%,44.4%,47.2%,53.5%,19.2%,92.2%,
CC[C@@]1(C(N)=O)CC2C=CC1C2 (some centres not stated),113%,92.6%,109%,112%,119%,110%,111%,118%,102%,116%,106%,92.4%,107%,113%,93.1%,106%,107%,105%,112%,
C/C(=N\NC(=O)c1sc(=S)n(C)c1N)c1cc2ccccc2o1,77.4%,-10.9% (active),36%,,55.9%,-20.6% (active),71.9%,56.5%,40.8%,48%,36.6%,53%,89.9%,56.5%,,43.1%,71.3%,25.6%,71.8%,99.3%
N#CC1C=Cc2c(ccc3ccccc23)N1C(=O)c1ccccc1 (configuration not stated),-2.67% (active),17.2%,24.4%,5.17% (active),27.2%,-19.4% (active),-7% (active),70.3%,7.78% (active),20.6%,8.15% (active),22%,43.3%,24%,32.6%,12.7%,37.7%,27.5%,48.9%,
Nc1cc2c(cc1Cl)-c1ccc(Cl)cc1C2=O,105%,89.9%,82.5%,131%,93.8%,115%,78.2%,103%,104%,99.7%,97.5%,89.7%,98.7%,91.1%,94.2%,108%,95.7%,95.1%,109%,
Nc1ccc2c(c1)Cc1cc(N)c(Cl)cc1-2,119%,104%,88.4%,110%,113%,99.1%,95.9%,94.5%,107%,100%,101%,86.7%,92.9%,93.2%,95.7%,93.9%,83.9%,104%,103%,
O=[N+]([O-])c1ccc(S(=O)(=O)OCCCCOS(=O)(=O)c2ccc([N+](=O)[O-])cc2)cc1,107%,94.7%,106%,112%,106%,105%,104%,108%,104%,114%,107%,92%,112%,104%,98.4%,,99.8%,94.6%,99.1%,
CCOC(=O)c1c(O)c2cc(-c3ccccc3)nc(OCC)c2c(=O)n1C,107%,97.1%,95.9%,-0.249% (active),94.3%,95.6%,94.6%,54.9%,87.8%,82.7%,107%,95.6%,91.5%,97.3%,14.3%,86.7%,99.9%,98.7%,84.8%,
O=C(c1ccccc1)C(Sc1ccccc1)c1ccccc1 (configuration not stated),29.7%,84.5%,89.2%,80.7%,92.6%,113%,99.5%,98.8%,94.5%,60.7%,45.6%,101%,110%,79.4%,73%,108%,83.5%,,94.1%,
COc1ccc(-c2n/c(=C\c3c(O)[nH]c4ccccc34)cc3c2=Nc2ccccc2-3)cc1,19.1%,-8.09% (active),30.6%,44.8%,5.04% (active),38.5%,82.6%,91.8%,3.99% (active),1.23% (active),-37.1% (active),66.1%,63.1%,-61.4% (active),43.3%,70%,87.3%,2.48% (active),-25.6% (active),
CCOC(=O)C(=O)Cc1cccnn1,113%,110%,96.4%,102%,113%,139%,92.4%,96.2%,103%,102%,101%,78%,102%,96.8%,91.7%,108%,99.7%,99.5%,108%,
CCOC(=O)c1cc2c(n1Cc1cc(OC)cc(OC)c1)-c1oncc1CC2,13.8%,16.7%,30.4%,18.7%,50.5%,-4.53% (active),-7.41% (active),60.5%,1.54% (active),21.9%,5.66% (active),-0.349% (active),38.7%,23.5%,27.4%,24.6%,,49.5%,33.8%,
COc1cc(N=C2C(=O)N(Cc3ccccc3)c3ccccc32)cc(OC)c1OC,104%,97.4%,105%,-23% (active),97.4%,94.3%,93%,96.6%,98.2%,95.3%,103%,82.6%,95.1%,94.2%,97.8%,94.2%,90.8%,,113%,
